Assay results as given in PubChem BioAssay AID463173 (ICCB-Longwood Screening Facility, Harvard Medical School, 2010).
The campaign covered roughly 52,000 compounds. About 4,300 (8.3%) were called active. The list comes from a sample in which actives are over-represented; it also holds similar structures and randomly drawn compounds. Values without a mark were called inactive. Cut-off read from the data, not from the text of the source: active = survival mostly below about 52% (no sharp cut-off); inactive = mostly above about 56%.

What follows are compounds tested on DeltatarO mutant (assay: S. aureus survival, RN4220 and DeltatarO strains – OD600, teichoic acid synthesis inhibitors, primary screen (AID 463173)). Details: S. aureus RN4220 wild type/DeltatarO growth, OD600, 18 h, stronger effect = lower value, screened at 18.75 µg/mL (by protocol).

First: CSc1ncc(C(=O)N2CCN(c3cc(C)ccc3C)CC2)c(C)n1
Second: COc1cccc2cc(C(=O)N3CCN(c4cc(C)ccc4C)CC3)c(=O)oc12
The survival of the first is higher: 72% for the first, 56% for the second.

First: Cc1ccc(S(=O)(=O)c2nnn3c2nc(N2CCC(C)CC2)c2cc(Cl)ccc23)cc1C
Second: CCCn1cc(S(=O)(=O)c2ccc(C)c(C)c2)c(=O)c2cc(F)c(N3CCC(C)CC3)cc21
The survival of the first is higher: 78% for the first, 67% for the second.

Going from `COc1ccc(OC)c(C2C(C(=O)N3CCCCC3)=C(C)Nc3nc4ccccc4n32)c1` (stereo not given) to `O=C(c1cc(-c2ccccc2)on1)N1CCCCC1`, the survival rises from 63% to 95%.

Going from `COc1ccc(-n2cnc3cc(C(=O)NCCC4=CCCCC4)ccc32)cc1` to `CCOc1ccc(CNC(=O)c2nn(-c3ccc(OC)cc3)c(=O)c3c2c2ccccc2n3C)cc1`, the survival rises from 75% to 101%.

Compared with `CC(C)C(=O)Nc1ccc(N2CCN(C(=O)c3ccccc3)CC2)cc1`, `O=C(c1cc(-c2ccc(O)cc2)on1)N1CCN(c2ccccc2)CC1` is lower in survival: 101% for the first, 96% for the second.

Compared with `CCOCCCn1c(SCC(=O)Nc2ccccc2CC)nc2ccccc2c1=O`, `Cc1ccc(Cn2c(SCC(=O)NCc3ccccc3)nc3ccsc3c2=O)cc1` is higher in survival: 80% for the first, 92% for the second.

Compared with `CC(C)CCn1c(SCc2cccc(F)c2)nc2ccsc2c1=O`, `Cc1ccccc1CSc1nc2ccsc2c(=O)n1CCC(C)C` is lower in survival: 87% for the first, 68% for the second.

Compared with `O=C(CSc1nc2ccsc2c(=O)n1Cc1ccccc1Cl)NCc1ccc(Cl)cc1`, `Cc1cc(=O)n(Cc2ccccc2Cl)c2c1c(C)nn2-c1ccccc1` is lower in survival: 101% for the first, 100% for the second.

First: Cc1nc2sc(C(=O)N(C)Cc3ccccc3)c(NC(=O)c3ccccc3)c2c(C)c1Cl
Second: O=C(NCCc1ccccc1)c1cc(-c2cccc(Cl)c2)on1
The survival of the first is lower: 60% for the first, 76% for the second.

Compared with `CCC(=O)N1c2ccccc2CC1C(=O)NCc1ccc(OC(C)C)cc1` (stereo not given), `Cc1csc2nc(COc3ccc(NC(=O)C(C)C)cc3)cc(=O)n12` is higher in survival: 97% for the first, 98% for the second.

First: CC1CCN(CC(=O)O)CC1
Second: CC1CCN(C(=O)c2cc(-c3ccc(Cl)cc3)on2)CC1
The survival of the first is higher: 99% for the first, 66% for the second.

Going from `COc1cc(-c2noc(CSc3nc(-c4ccc(F)cc4)cc(=O)[nH]3)n2)cc(OC)c1OC` to `COc1ccc(NC(=O)Cn2cc(C(=O)c3ccccc3)c(=O)c3cc(OC)ccc32)c(OC)c1`, the survival rises from 69% to 92%.

Compared with `O=C(C1CC(c2ccccc2O)=NO1)N1CCCC1` (stereo not given), `Cc1ccc(-c2cc(C(=O)N3CCCC3)no2)cc1` is higher in survival: 91% for the first, 98% for the second.

Compared with `CCc1cc(C(=O)N2CCN(c3ccccc3)CC2)no1`, `COc1ccc(-c2cc(C(=O)N3CCN(c4ccccc4)CC3)no2)cc1` is higher in survival: 48% for the first, 77% for the second.

First: CC1CCN(C(=O)c2cc(-c3ccc(Br)cc3)on2)CC1
Second: NC(=O)C1CCN(C(=O)c2cc(-c3ccccc3)on2)CC1
The survival of the first is lower: 51% for the first, 98% for the second.

First: O=C(O)c1cc(-c2ccccc2)on1
Second: CCN(CC)C(=O)c1cc(-c2ccccc2)on1
The survival of the first is lower: 100% for the first, 101% for the second.

Going from `CN(C(=O)c1cc(-c2ccccc2)on1)C1CCCCC1` to `COCCNC(=O)c1cc(-c2cccc(Cl)c2)on1`, the survival rises from 91% to 134%.

First: CCN(CCCNC(=O)Cn1ncc2c([nH]c3ccc(C)cc32)c1=O)c1ccccc1
Second: Cc1cccc(CNC(=O)CN2C(=O)CCn3nc(-c4cn(C)c5ccccc45)cc32)c1
The survival of the first is lower: 115% for the first, 119% for the second.

Going from `CCOC(=O)COc1ccc(CC)cc1C(=O)c1ccn2nc(-c3ccc(Cl)cc3)cc2n1` to `CCc1ccc(CN(Cc2ccco2)C(=O)c2cc(-c3ccc(Cl)cc3)on2)cc1`, the survival rises from 74% to 75%.

Compared with `COc1ccccc1NC(=O)N(Cc1nnc2n1CCCCC2)c1ccc(F)cc1`, `COc1ccccc1N1CCN(C(=O)c2cc(-c3ccccc3O)on2)CC1` is lower in survival: 91% for the first, 61% for the second.

In the case of `Cc1ccc(CSc2nc3ccsc3c(=O)n2CCC(C)C)cc1`, the survival is reported as -5% (active).
With `Cc1ccc(Cn2c(SCC(=O)NCc3ccccc3Cl)nc3ccsc3c2=O)cc1` the survival was -5% (active).
`CC1CCN(C(=O)c2cc(-c3cccc(Cl)c3)on2)CC1` was tested, and the survival was -15% (active).
`O=C(c1cc(-c2cccc(Cl)c2)on1)N1CCN(c2ccccc2)CC1` was tested, and the survival was 23% (active).
With `O=C(c1cc(-c2ccccc2O)on1)N1CCCCC1` the survival was 40% (active).
For `CN(C(=O)c1cc(-c2ccccc2O)on1)c1ccccc1`, the survival was 40% (active).
In the case of `O=C(c1cc(-c2cccc(Cl)c2)on1)N1CCCCC1`, the survival is reported as 46% (active).
With `CN(Cc1ccccc1)C(=O)c1cc(-c2cccc(Cl)c2)on1` the survival was -15% (active).
For `COc1ccccc1-c1cc(C(=O)N2CCN(c3ccccc3)CC2)no1`, the survival was -15% (active).
For `CCN(CC)C(=O)c1cc(-c2ccc(Cl)cc2)on1`, the survival was 36% (active).
